Laboratory results: PubChem BioAssay (NCATS)
Records with an inconclusive call do not appear. The source made the active and inactive calls. Calls come from the whole dose curve; as a rule, active = well fitted curve in the direction sought with a large enough effect; inconclusive = small, poorly fitted or top-dose-only effect, or another doubt; inactive = no such curve, though single readings can be large; an effect the other way counts as inactive or inconclusive.

How the values were obtained:
[1] = Quantitative High-Throughput drug screen in 47 multiple myeloma cell lines against the NCATS MIPE library collection: INA6_PLB cell viability assay (AID 1918965; note: nearly all actives have a fitted effect of over 55% in size; note: potency is the fitted concentration of half-maximal effect)
In short: (§1)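 Myeloma cell lines, 500 cells per well, exposed to MIPE 4.0 library compounds for 48 h at 37C, 5% CO2. Viability from ATP by CellTiter-Glo luminescence; normalised to DMSO (100%) and media-only (0%) wells.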

[2] = Quantitative High-Throughput drug screen in 47 multiple myeloma cell lines against the NCATS MIPE library collection: JJN3_DSMZ cell viability assay (AID 1918966; note: nearly all actives have a fitted effect of over 50% in size; note: potency is the fitted concentration of half-maximal effect)
In short: (§2)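 CellTiter-Glo luminescence (ATP) after 48 h compound exposure, 37C/5% CO2; 500 cells/well; MIPE 4.0 approved/investigational drugs pinned in; DMSO = 100%, media only = 0% viability.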

[3] = Quantitative High-Throughput drug screen in 47 multiple myeloma cell lines against the NCATS MIPE library collection: H1112_PLB cell viability assay (AID 1918967; note: nearly all actives have a fitted effect of over 30% in size; note: potency is the fitted concentration of half-maximal effect)
In short: as §2

[4] = Quantitative High-Throughput drug screen in 47 multiple myeloma cell lines against the NCATS MIPE library collection: Karpas25_ECACC cell viability assay (AID 1918968; note: nearly all actives have a fitted effect of over 35% in size; note: potency is the fitted concentration of half-maximal effect)
In short: as §2

[5] = Quantitative High-Throughput drug screen in 47 multiple myeloma cell lines against the NCATS MIPE library collection: KMS12BM_JCRB cell viability assay (AID 1918971); note: potency is the fitted concentration of half-maximal effect; nearly all actives have a fitted effect of over 35% in size
In short: (§3)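 Approved and investigational drugs from MIPE 4.0 were added by pin tool to 500 cells per well. After 48 hours at 37C, ATP-based CellTiter-Glo luminescence indicated remaining viability.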

[6] = Quantitative High-Throughput drug screen in 47 multiple myeloma cell lines against the NCATS MIPE library collection: MMM1_PLB cell viability assay (AID 1918976); note: potency is the fitted concentration of half-maximal effect; nearly all actives have a fitted effect of over 35% in size
In short: (§4)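 500 cells/well per myeloma line exposed to pinned MIPE 4.0 compounds for 48 h at 37 °C, 5% CO2. Viability read as ATP by CellTiter-Glo luminescence, normalised to DMSO-only (100%) and media-only (0%) wells.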

[7] = Quantitative High-Throughput drug screen in 47 multiple myeloma cell lines against the NCATS MIPE library collection: MOLP8_DSMZ cell viability assay (AID 1918977); note: nearly all actives have a fitted effect of over 45% in size; note: potency is the fitted concentration of half-maximal effect
In short: as §4

[8] = Quantitative High-Throughput drug screen in 47 multiple myeloma cell lines against the NCATS MIPE library collection: NCIH929_DSMZ cell viability assay (AID 1918978); note: nearly all actives have a fitted effect of over 35% in size; note: potency is the fitted concentration of half-maximal effect
In short: as §4

[9] = Quantitative High-Throughput drug screen in 47 multiple myeloma cell lines against the NCATS MIPE library collection: OCIMY1_PLB cell viability assay (AID 1918979); note: nearly all actives have a fitted effect of over 35% in size; note: potency is the fitted concentration of half-maximal effect
In short: as §4

[10] = Quantitative High-Throughput drug screen in 47 multiple myeloma cell lines against the NCATS MIPE library collection: MM1S_ATCC cell viability assay (AID 1918980); note: potency is the fitted concentration of half-maximal effect; nearly all actives have a fitted effect of over 45% in size
In short: as §4

[11] = Quantitative High-Throughput drug screen in 47 multiple myeloma cell lines against the NCATS MIPE library collection: MM1R_ATCC cell viability assay (AID 1918981)
In short: as §4

[12] = Quantitative High-Throughput drug screen in 47 multiple myeloma cell lines against the NCATS MIPE library collection: KMS34_JCRB cell viability assay (AID 1918985); note: nearly all actives have a fitted effect of over 40% in size; note: potency is the fitted concentration of half-maximal effect
In short: as §4

[13] = Quantitative High-Throughput drug screen in 47 multiple myeloma cell lines against the NCATS MIPE library collection: KMS12PE_JCRB cell viability assay (AID 1918972); note: nearly all actives have a fitted effect of over 30% in size; note: potency is the fitted concentration of half-maximal effect
In short: as §1

[14] = Quantitative High-Throughput drug screen in 47 multiple myeloma cell lines against the NCATS MIPE library collection: KMS20_JCRB cell viability assay (AID 1918973); note: nearly all actives have a fitted effect of over 45% in size; note: potency is the fitted concentration of half-maximal effect
In short: as §2

[15] = Quantitative High-Throughput drug screen in 47 multiple myeloma cell lines against the NCATS MIPE library collection: KMS26_JCRB cell viability assay (AID 1918975); note: nearly all actives have a fitted effect of over 45% in size; note: potency is the fitted concentration of half-maximal effect
In short: as §3

[16] = Quantitative High-Throughput drug screen in 47 multiple myeloma cell lines against the NCATS MIPE library collection: LP1_DSMZ cell viability assay (AID 1918982); note: nearly all actives have a fitted effect of over 35% in size; note: potency is the fitted concentration of half-maximal effect
In short: as §4

[17] = Quantitative High-Throughput drug screen in 47 multiple myeloma cell lines against the NCATS MIPE library collection: KMS28PE_JCRB cell viability assay (AID 1918983); note: nearly all actives have a fitted effect of over 35% in size; note: potency is the fitted concentration of half-maximal effect
In short: as §4

[18] = Quantitative High-Throughput drug screen in 47 multiple myeloma cell lines against the NCATS MIPE library collection: L363_DSMZ cell viability assay (AID 1918984); note: nearly all actives have a fitted effect of over 40% in size; note: potency is the fitted concentration of half-maximal effect
In short: as §4

[19] = Quantitative High-Throughput drug screen in 47 multiple myeloma cell lines against the NCATS MIPE library collection: KMS21BM_JCRB cell viability assay (AID 1918974); conditions: ATP luminescence, 48 h; viability: at 45.8 µM (top of the series); note: potency is the fitted concentration of half-maximal effect
In short: as §2

[20] = Quantitative High-Throughput drug screen in 47 multiple myeloma cell lines against the NCATS MIPE library collection: KMS27_JCRB cell viability assay (AID 1918970); conditions: KMS27 myeloma cells, CellTiter-Glo ATP viability, 48 h; viability (% of DMSO): at 45.8 µM (top of the series); note: nearly all actives have a fitted effect of over 30% in size
In short: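 CellTiter-Glo luminescence after 48 h drug exposure at 37 °C; 500 cells/well, 1536-well format, pin-tool compound addition; DMSO = 100%, media-only = 0% viability.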

Measured: Potency

O=c1c(O)c(-c2ccc(O)c(O)c2)oc2cc(O)ccc12
active: [1] 7.43 µM | [2] 20.9 µM | [3] 26.4 µM | [4] 8.33 µM | [5] 26.4 µM | [6] 26.4 µM | [7] 18.7 µM | [8] 18.7 µM | [9] 23.5 µM | [10] 23.5 µM | [11] 23.5 µM | [12] 18.7 µM

C[C@H](NC(=O)C(C#N)=Cc1cccc(Br)n1)c1ccccc1
active: [1] 1.87 µM | [2] 4.18 µM | [3] 2.35 µM | [4] 2.09 µM | [5] 4.69 µM | [13] 16.6 µM | [14] 2.35 µM | [15] 2.35 µM | [6] 7.43 µM | [8] 1.66 µM | [9] 7.43 µM | [10] 8.33 µM | [11] 2.09 µM | [16] 5.9 µM | [17] 3.72 µM | [18] 11.8 µM | [12] 7.43 µM

C=CC(=O)Nc1cc(NC(=O)c2ccc(C)c(NC(=O)c3ccno3)c2)cc(C(F)(F)F)c1
active: [1] 16.6 µM | [2] 18.7 µM | [3] 18.7 µM | [4] 14.8 µM | [5] 23.5 µM | [13] 8.33 µM | [15] 18.7 µM | [6] 20.9 µM | [8] 16.6 µM | [10] 16.6 µM | [11] 20.9 µM

C[C@]12CC[C@@H]3c4ccc(O)cc4CC[C@H]3[C@H]1CC[C@H]2O
active: [1] 8.33 µM | [2] 23.5 µM | [3] 8.33 µM | [4] 10.5 µM | [5] 33.2 µM | [14] 18.7 µM | [19] 3.32 µM | [15] 5.9 µM | [10] 8.33 µM | [11] 14.8 µM | [17] 29.6 µM

Cc1cc(O)c2c(c1)C(=O)c1cccc(O)c1C2=O
not listed: [5] | [6] | [10] | [11] | [13] | [14] | [19]
inactive: all other assays above

COc1ccc(S(=O)(=O)Nc2cccnc2Nc2ccc(O)cc2)cc1
inactive: [18]
active: [1] 0.0833 µM | [2] 1.32 µM | [3] 0.105 µM | [4] 0.235 µM | [5] 0.0743 µM | [15] 2.64 µM | [7] 1.18 µM | [8] 1.18 µM | [10] 0.209 µM | [11] 0.105 µM | [17] 0.105 µM | [12] 0.0469 µM

CN(C)CCN1C(=O)c2cccc3cc(N)cc(c23)C1=O
active: [1] 3.32 µM | [2] 20.9 µM | [3] 18.7 µM | [4] 18.7 µM | [5] 5.26 µM | [13] 18.7 µM | [15] 20.9 µM | [6] 11.8 µM | [7] 23.5 µM | [8] 8.33 µM | [9] 23.5 µM | [10] 14.8 µM | [11] 9.35 µM | [17] 16.6 µM | [18] 16.6 µM | [12] 23.5 µM

C[C@H](NC(=O)[C@@H](O)c1cc(F)cc(F)c1)C(=O)N[C@@H]1C(=O)N(C)c2ccccc2-c2ccccc21
active: [3] 14.8 µM
not listed: [5] | [6] | [8] | [10] | [11] | [18] | [19] | [20]
inactive: all other assays above

CN(C)CC[C@H](c1ccc(Cl)cc1)c1ccccn1
active: [10] 16.6 µM
inactive: [1] | [2] | [3] | [4] | [15] | [8] | [16] | [12]

CN[C@@H]1C[C@H]2O[C@@](C)([C@H]1OC)n1c3ccccc3c3c4c(c5c6ccccc6n2c5c31)C(=O)N[C@H]4O
active: [1] 0.0418 µM | [2] 1.66 µM | [3] 0.526 µM | [4] 0.132 µM | [15] 1.66 µM | [8] 0.118 µM | [9] 0.935 µM | [10] 0.332 µM | [11] 0.372 µM | [16] 1.05 µM | [17] 0.833 µM

CN[C@H]1[C@@H](O)[C@@H]2O[C@@H]3O[C@H](C)CC(=O)[C@]3(O)O[C@@H]2[C@@H](NC)[C@H]1O
active: [1] 2.96 µM | [2] 0.105 µM | [3] 2.64 µM | [4] 0.0743 µM | [5] 9.35 µM | [13] 0.833 µM | [19] 0.418 µM | [15] 1.66 µM | [6] 1.66 µM | [7] 11.8 µM | [9] 8.33 µM | [10] 0.209 µM | [11] 1.18 µM | [16] 5.9 µM | [17] 10.5 µM | [18] 0.743 µM | [12] 1.18 µM
